Experimental data taken from PubChem BioAssay (Tox21).
Inconclusive results are not listed. Where a call stands in place of a potency, no number is given. Unmarked numbers belong to inactive results. Active and inactive are the calls of the source. Unless noted, calls follow the shape of the dose curve; as a rule, active = well fitted curve in the direction sought with a large enough effect in the repeat runs; inconclusive = weak or mixed curves; inactive = no such curve, though single readings can be large; an effect the other way counts as inactive or inconclusive.

Assays:
[1] = qHTS assay to identify small molecule antagonists of the estrogen related receptor (ERR) signaling pathway from Tox21 library - cell viability counter screen (AID 1224834); also: nearly all actives have a fitted effect of over 30% in size; also: potency is read from the fitted curve at half-maximal effect
Method in brief: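 After 17.5 h of compound exposure at 37 C, ERR cells are incubated with CellTiter-Fluor for 30 min and fluorescence intensity serves as the viability measure.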

[2] = biological target: Luciferin 4-monooxygenase (Photinus pyralis) (UniProt P08659); experiment: qHTS assay to identify small molecule inhibitors of firefly luciferase (AID 1224835); also: nearly all actives have a fitted effect of over 25% in size; also: potency is read from the fitted curve at half-maximal effect
Method in brief: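 Biochemical qHTS: compounds run as interplate titrations against purified firefly enzyme, with D-luciferin and ATP each at its KM concentration. Light output recorded by CCD imaging.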

[3] = qHTS assay to identify small molecule agonists of the constitutive androstane receptor (CAR) signaling pathway - cell viability counter screen (AID 1224836); also: nearly all actives have a fitted effect of over 45% in size; also: potency is read from the fitted curve at half-maximal effect
Method in brief: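 HepG2-CYP2B6-hCAR, 2500 cells/well, 4 h pre-incubation; cpd 15 conc + PK11195 0.75 uM final; 23 h, 37 C/5% CO2; CellTiter-Fluor, fluorescence.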

[4] = qHTS assay to identify small molecule antagonists of the constitutive androstane receptor (CAR) signaling pathway - cell viability counter screen (AID 1224837); also: nearly all actives have a fitted effect of over 45% in size; also: potency is read from the fitted curve at half-maximal effect
Method in brief: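 Counter screen run in HepG2-CYP2B6-hCAR cells: 4 hr settle, compound titration (15 concentrations) with 50 nM CITCO, 23 hr at 37 C/5% CO2, CellTiter-Fluor fluorescence.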

[5] = qHTS assay to identify small molecule antagonists of the estrogen related receptor signaling pathway with the pleiotropic PPARgamma coactivator (PGC) from Tox21 10K library - cell viability counter screen (AID 1224840; active = well fitted cell-killing curve with a large enough effect in the repeat runs, not every such curve was filed as active; also: nearly all actives have a fitted effect of over 40% in size; also: potency is read from the fitted curve at half-maximal effect)
Method in brief: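 Following seeding of 2,000 PGC/ERR cells/well and 6 hours' incubation, test compounds were delivered in DMSO. The plates then sat 17.5 hours at 37 C before a fluorogenic live-cell protease reagent (CellTiter-Fluor) was read after 30 min.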

[6] = biological target: Thyrotropin receptor (Homo sapiens) (UniProt P16473); experiment: qHTS assay to identify small molecule agonists of the thyroid stimulating hormone receptor (TSHR) signaling pathway (AID 1224843; calls by dose curve; also: nearly all actives have a fitted effect of over 45% in size)
Method in brief: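 Steps: seed 800 TSHR-HEK293 cells per well; add test compound and hold 30 min at ambient temperature; dispense cAMP-d2 then anti-cAMP cryptate; incubate 1 h at ambient; measure fluorescence intensity.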

[7] = qHTS assay to identify small molecule agonists of the hypoxia (HIF-1) signaling pathway - cell viability counter screen (AID 1224844; calls by dose curve; also: nearly all actives have a fitted effect of over 50% in size)
Method in brief: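 Cells (HRE-bla ME-180, 2,000 per well) sat 5 hrs at 37C, got compound for 17 hrs, were read for CCF4-AM FRET, and were finally lysed with CellTiter-Glo for a 30 min room-temperature luminescence read.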

[8] = qHTS assay to identify small molecule agonists of H2AX (AID 1224845; active = well fitted activation curve with a large enough effect in the signal ratio in the repeat runs, not every such curve was filed as active; the % refers to the signal ratio)
Method in brief: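 Wild-type CHO-K1 cells, plated overnight, exposed 3hr at 37C to 15 concentrations (0.76% DMSO final). Lysed, then HTRF anti-pH2AX (S139) cryptate and anti-H2AX-d2 antibodies, 24 hr room temperature; 665/620 nm emission read.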

[9] = qHTS assay to identify small molecule agonists of the hypoxia (HIF-1) signaling pathway (AID 1224846; active = well fitted activation curve with a large enough effect in the signal ratio in the repeat runs, not every such curve was filed as active; the % refers to the signal ratio)
Method in brief: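 A low-serum medium (0.5% dialyzed FBS) holding 2,000 HRE-bla ME-180 cells per well is preincubated for 5 hrs, dosed with compounds by pintool, and kept a further 17 hrs at 37C, 5% CO2 before CCF4-AM FRET detection of beta-lactamase.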

[10] = qHTS assay to identify small molecule agonists of H2AX - cell viability counter screen (AID 1224847; calls by dose curve; also: nearly all actives have a fitted effect of over 30% in size; also: potency is read from the fitted curve at half-maximal effect)
Method in brief: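 Cells plated first: CHO-K1, 1000 per well in 10% FBS medium, incubated overnight at 37C. Then 15-point compound titration added (final DMSO 0.76%) for 3 hr. Finally CellTiter-Glo added and luminescence read.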

[11] = biological target: Nuclear receptor subfamily 1 group I member 3 (Homo sapiens) (UniProt Q14994); experiment: qHTS assay to identify small molecule agonists of the constitutive androstane receptor (CAR) signaling pathway (AID 1224839); also: nearly all actives have a fitted effect of over 15% in size; also: potency is read from the fitted curve at half-maximal effect;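 as to activation: HepG2 cells stably carrying human CAR and a CYP2B6 luciferase reporter; series mostly up to about 92 µM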
Method in brief: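 HepG2-CYP2B6-hCAR cells, 2500/well, 4 h pre-incubation; compounds 15 conc.; PK11195 0.75 uM final; 24 h, 37 C/5% CO2; ONE-Glo luciferase read.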

[12] = qHTS assay to identify small molecule antagonists of the estrogen related receptor signaling pathway with the pleiotropic PPARgamma coactivator (PGC) from Tox21 10K library (AID 1224841; call rule not given here; also: series mostly up to about 92 µM; actives are mostly falling curves and most rising ones were filed inactive; nearly all actives have a fitted effect of over 50% in size)
Method in brief: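 qHTS antagonist format: PGC/ERR cells, 2k/well, compound in DMSO by pin transfer after 6 h attachment, 18 h treatment at 37 C, One-Glo luminescence read at 30 min.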

[13] = qHTS assay to identify small molecule agonists of the estrogen related receptor signaling pathway with the pleiotropic PPARgamma coactivator (PGC) from Tox21 10K library (AID 1224842); also: nearly all actives have a fitted effect of over 15% in size
Method in brief: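 PGC/ERR reporter cell line, 2,000 cells per well, incubated 6 h at 37 C before 23 nL compound in DMSO was added. After 18 h at 37 C, One-Glo luminescence read following 30 min at room temperature.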

[14] = biological target: Nuclear receptor subfamily 1 group I member 3 (Homo sapiens) (UniProt Q14994); experiment: qHTS assay to identify small molecule antagonists of the constitutive androstane receptor (CAR) signaling pathway (AID 1224838);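 also: HepG2 cells stably expressing hCAR with CYP2B6 luciferase reporter stimulated by CITCO; nearly all actives have a fitted effect of over 40% in size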
Method in brief: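 Cell line: HepG2 double-stable for hCAR and CYP2B6-2.2kb reporter. Agonist: CITCO, 50 nM final. Compounds: 15 concentrations, 24 h, 37 C. Detection: ONE-Glo luminescence.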

Chain of Luciferin 4-monooxygenase (Photinus pyralis) (P08659 whole entry, looked up): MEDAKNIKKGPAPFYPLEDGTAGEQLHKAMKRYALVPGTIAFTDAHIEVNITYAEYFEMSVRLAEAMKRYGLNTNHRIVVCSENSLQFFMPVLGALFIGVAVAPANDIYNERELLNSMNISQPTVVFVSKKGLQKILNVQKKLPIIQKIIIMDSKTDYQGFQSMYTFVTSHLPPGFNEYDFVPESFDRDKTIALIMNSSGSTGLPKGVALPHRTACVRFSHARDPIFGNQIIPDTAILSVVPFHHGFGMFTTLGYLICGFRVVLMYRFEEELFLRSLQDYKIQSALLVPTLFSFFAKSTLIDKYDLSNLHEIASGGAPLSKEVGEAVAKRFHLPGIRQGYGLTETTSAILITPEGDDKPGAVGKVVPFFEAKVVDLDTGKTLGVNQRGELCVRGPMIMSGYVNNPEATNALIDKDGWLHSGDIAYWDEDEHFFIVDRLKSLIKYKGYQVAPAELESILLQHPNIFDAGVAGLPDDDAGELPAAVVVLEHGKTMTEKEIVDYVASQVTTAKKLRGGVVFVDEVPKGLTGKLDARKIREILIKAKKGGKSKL
Chain of Nuclear receptor subfamily 1 group I member 3 (Homo sapiens) (Q14994 whole entry, looked up): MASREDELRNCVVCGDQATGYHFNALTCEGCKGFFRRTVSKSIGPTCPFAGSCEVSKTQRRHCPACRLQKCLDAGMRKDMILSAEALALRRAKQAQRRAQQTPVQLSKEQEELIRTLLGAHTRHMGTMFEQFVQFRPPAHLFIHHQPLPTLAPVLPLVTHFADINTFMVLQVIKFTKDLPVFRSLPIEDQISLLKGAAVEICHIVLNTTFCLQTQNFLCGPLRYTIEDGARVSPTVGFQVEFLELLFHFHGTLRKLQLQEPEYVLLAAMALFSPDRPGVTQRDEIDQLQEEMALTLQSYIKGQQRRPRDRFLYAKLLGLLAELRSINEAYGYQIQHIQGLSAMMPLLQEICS
Chain of Thyrotropin receptor (Homo sapiens) (P16473 whole entry, looked up): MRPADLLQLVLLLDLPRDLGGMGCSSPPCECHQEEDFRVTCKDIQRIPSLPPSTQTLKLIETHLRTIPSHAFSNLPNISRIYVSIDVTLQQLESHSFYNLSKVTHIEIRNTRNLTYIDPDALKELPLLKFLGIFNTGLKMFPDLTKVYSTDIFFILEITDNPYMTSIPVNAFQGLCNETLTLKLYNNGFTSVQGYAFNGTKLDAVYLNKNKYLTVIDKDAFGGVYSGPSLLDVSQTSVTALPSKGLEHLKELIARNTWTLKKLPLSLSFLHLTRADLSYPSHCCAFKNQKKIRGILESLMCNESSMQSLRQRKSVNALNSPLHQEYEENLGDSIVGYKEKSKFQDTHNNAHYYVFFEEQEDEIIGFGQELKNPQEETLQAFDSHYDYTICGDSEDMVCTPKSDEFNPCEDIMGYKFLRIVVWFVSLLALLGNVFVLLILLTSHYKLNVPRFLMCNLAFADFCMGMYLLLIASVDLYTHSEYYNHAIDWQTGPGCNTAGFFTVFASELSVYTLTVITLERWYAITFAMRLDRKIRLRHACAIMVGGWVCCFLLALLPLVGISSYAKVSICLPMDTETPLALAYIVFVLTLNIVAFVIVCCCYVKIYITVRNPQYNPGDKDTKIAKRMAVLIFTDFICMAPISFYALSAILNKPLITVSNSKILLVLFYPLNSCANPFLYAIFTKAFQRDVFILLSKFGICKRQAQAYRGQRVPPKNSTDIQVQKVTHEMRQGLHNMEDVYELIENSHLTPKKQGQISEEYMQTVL

Compound	Potency [1]	Potency [2]	Potency [3]	Potency [4]	Potency [5]	Potency [6]	Potency [7]	Potency [8]	Potency [9]	Potency [10]	Potency [11]	Potency [12]	Potency [13]	Potency [14]
Cc1ccc(C2OC[C@@H]3OC(c4ccc(C)cc4)O[C@H]([C@H](O)CO)[C@@H]3O2)cc1 (some centres undefined)	inactive	inactive	inactive	inactive	inactive	inactive	inactive	inactive	inactive	inactive	–	–	–	–
SC1CCCCC1	inactive	inactive	inactive	inactive	inactive	inactive	inactive	inactive	inactive	inactive	inactive	inactive	inactive	–
CO[Si](OC)(c1ccccc1)c1ccccc1	inactive	inactive	inactive	inactive	inactive	inactive	–	–	–	inactive	inactive	–	inactive	–
C/C=C/C(=O)OCC(C)C	inactive	inactive	inactive	inactive	inactive	inactive	inactive	inactive	inactive	–	–	–	–	–
O=c1cc[nH]cc1	inactive	inactive	inactive	inactive	inactive	inactive	inactive	inactive	inactive	inactive	inactive	–	–	–
Cc1ccc(C=O)cc1	inactive	inactive	inactive	inactive	inactive	inactive	inactive	inactive	inactive	inactive	–	–	–	–
N#Cc1ccc(C/C(=N/NC(=O)Nc2ccc(OC(F)(F)F)cc2)c2cccc(C(F)(F)F)c2)cc1	inactive	inactive	inactive	inactive	inactive	inactive	–	inactive	–	inactive	inactive	–	–	inactive
N#CCCOCCC#N	inactive	inactive	inactive	inactive	inactive	–	inactive	–	inactive	inactive	–	–	inactive	–
CCC1(C)C(=O)N(Cl)C(=O)N1Cl (centres undefined)	inactive	inactive	inactive	inactive	inactive	inactive	inactive	inactive	inactive	inactive	inactive	–	inactive	–
C=C1CC[C@H]2O[C@]2(C)CC[C@@H]2[C@@H]1CC2(C)C	inactive	inactive	inactive	inactive	inactive	inactive	inactive	inactive	inactive	inactive	inactive	inactive	inactive	–
CCCCCc1ccc(O)cc1	inactive	56.4 µM (active)	inactive	inactive	inactive	inactive	–	–	–	89.8 µM (active)	54.5 µM (active)	inactive	inactive	–
CC/C(=C(/c1ccc(O)cc1)c1ccc(OCCN(C)C)cc1)c1ccccc1	32 µM (active)	inactive	40.3 µM (active)	32 µM (active)	32 µM (active)	–	–	–	–	41.9 µM (active)	inactive	–	inactive	–
